Assay outcomes (PubChem)
The full list was thinned out, with hits kept by preference.
ALR inh = human ALR oxidase inhibition via reduced H2O2; purified ALR, DTT oxidation, H2O2 HRP-luminol luminescence; inhibition, % (test concentration not listed); actives 3.8% (n = 290,000);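 active = mean replicate inhibition above about 79%, with every replicate also reaching it, limit read from the data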
HDAC3 inhib = blocks human histone deacetylase 3 | inhibition, % at 8.3 µM | O15379 | actives 0.15% (n = 320,000) | recombinant HDAC3, fluorogenic peptide/trypsin coupled, fluorescence; in the data active = inhibition above about 26%, passing the limit was not always enough
Target sequence (O15379 whole entry, looked up): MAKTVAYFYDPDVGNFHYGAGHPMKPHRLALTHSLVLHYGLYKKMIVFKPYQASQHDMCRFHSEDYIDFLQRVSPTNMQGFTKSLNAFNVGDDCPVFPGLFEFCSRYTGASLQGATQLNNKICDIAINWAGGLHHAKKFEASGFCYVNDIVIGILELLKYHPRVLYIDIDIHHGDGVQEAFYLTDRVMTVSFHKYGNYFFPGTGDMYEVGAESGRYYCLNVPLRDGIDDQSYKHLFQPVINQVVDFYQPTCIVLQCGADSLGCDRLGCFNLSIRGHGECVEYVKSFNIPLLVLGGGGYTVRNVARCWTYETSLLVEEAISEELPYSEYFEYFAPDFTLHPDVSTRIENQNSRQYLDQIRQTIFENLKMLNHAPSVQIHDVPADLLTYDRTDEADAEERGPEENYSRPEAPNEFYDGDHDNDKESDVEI
NPR2 activator = GC-B (human) receptor activation | P20594 | HEK293-GC-B cells, CNP EC30, cGMP TR-FRET; 0% at EC30 CNP, 100% saturating CNP | activation, % at 10 µM | actives 0.11% (n = 370,000) | AID 1920062;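 active = activation at 10 µM reaching about 35% in either raw or pattern-adjusted values, limit read from the data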
NPR1 activator = GC-A (human) enzyme activation; activation, % at 10 µM; actives 0.14% (n = 370,000); AID 1671463; HEK293 GC-A cells, cGMP TR-FRET, EC30 ANP; 0% at EC30 ANP, 100% saturating ANP; P16066; in the data active = activation above about 40%
Large screens that a line does not name were inactive.

COc1ccccc1NS(=O)(=O)c1ccc(C)c(C(=O)N2CCN(c3ccc(O)cc3)CC2)c1	ALR inh 99
CCN(CC)CCNC(=S)Nc1ccc2nc(N3CCCC3)cc(C)c2c1	ALR inh 99.4 (no result: HDAC3 inhib)
Cc1ccccc1Nc1c(-c2cccnc2)nc2ccc(Br)cn12	none
CC(=O)C1=C(O)C(=O)N(c2ccc(Br)cc2)C1c1cccc(F)c1 (stereo not given)	none (no result: ALR inh)
CCCCN(C)c1c(C)nc2ccc(C(=O)NCc3cccs3)cn12	none (no result: ALR inh, HDAC3 inhib)
CC1(c2nnc(Cc3ccccc3)o2)CC(c2ccccc2[N+](=O)[O-])=NO1 (stereo not given)	none (no result: NPR2 activator, NPR1 activator)
Cc1ccc(N2CCN(C(=O)c3cccs3)CC2)cc1C	none
COc1ccc(N2C(=O)c3n[nH]c(C)c3C2c2ccccc2)cc1 (stereo not given)	none (no result: ALR inh, HDAC3 inhib)
COc1cc(CNc2cc(C)ccc2C)cc(OC)c1OC	ALR inh 99.0
Oc1ccc(N2CCN(c3ncnc4sc5c(c34)CCC5)CC2)cc1	ALR inh 99
O=C(N/N=C(/CC(=O)c1cccs1)C(F)(F)F)c1ccc(O)cc1	ALR inh 80.3
CN(C)c1ccc(N=c2sc3ccccc3n2C)cc1	ALR inh 99
O=C1NC(c2ccc3c(c2)OCO3)c2c(-c3ccccc3)n[nH]c21 (stereo not given)	none (no result: ALR inh, HDAC3 inhib)
Cc1ccc2nc(-c3ccc(Br)o3)oc(=O)c2c1	ALR inh 88.9
CC[C@H](C(=O)Nc1ccccc1N1CCCC1)c1ccccc1	none (no result: ALR inh, HDAC3 inhib)
Cc1ccc(S(=O)(=O)Nc2cccc(C(=O)NCCCN3CCCC3=O)c2)cc1F	none
O=C(Oc1cc2oc(=O)cc(-c3ccccc3)c2cc1Cl)C1CCCCC1	ALR inh 98
COc1cc(C[C@@H](CO)[C@H](CO)Cc2ccc(O)c(OC)c2)ccc1O	ALR inh 97.2 (no result: NPR2 activator, NPR1 activator)
Nc1ccc2nc(C3CCCCC3)[nH]c2c1	ALR inh 99.3
O=C(O)Cn1c(SCc2ccccc2)nc2ccccc21	none
Cc1ccc(S(=O)(=O)N/N=C/c2ccc(C(=O)O)cc2)cc1	none
COc1cc(/C=N/NC(=O)Cn2nnc3ccccc32)ccc1O	ALR inh 92
COc1cccc(-c2csc(NC(=O)Oc3ccccc3)n2)c1	none
O=C(N/N=C/c1c[nH]c2ccccc12)c1cccc(O)c1	none
COCCNC(=S)N(CCc1c(C)[nH]c2ccccc12)Cc1ccco1	ALR inh 87
O=C(N/N=C/c1ccc(O)cc1)/C(=C/c1ccccc1)CCO	ALR inh 100
CN1/C(=C\C=N\NC(=O)c2cccnc2)C(C)(C)c2ccccc21	ALR inh 98
C=CCn1c(SCC(=O)Nc2ccc(N3CCOCC3)cc2)nc2ccccc2c1=O	none
C/C(CC(=O)Nc1cccc(Br)c1)=N\NC(=O)c1ccc(O)cc1O	none
Cc1cccc(COc2ccc(S(=O)(=O)N3CCOCC3)cc2[N+](=O)[O-])c1	none (no result: ALR inh, HDAC3 inhib)
Cc1onc(NC(=O)c2ccc(Cl)cc2Cl)c1Br	none
CC(=O)Nc1ccc(NC(=O)CSc2nnc(-c3ccco3)o2)cc1	none
CCOc1ccc(OCC(=O)N(CCC2=CCCCC2)c2c(N)n(Cc3ccccc3)c(=O)[nH]c2=O)cc1	none (no result: ALR inh)
N#Cc1nc(NCC(F)F)nc(Nc2cc(F)cc(F)c2)n1	NPR2 activator 39, NPR1 activator 44
Cc1ccccc1C1C(C#N)=C2N=C(N)c3ccccc3N2C2=C1C(=O)CCC2 (stereo not given)	NPR2 activator 38.2
O=C(CSc1nccn1Cc1ccccc1)Nc1ccccc1	ALR inh 100 (no result: HDAC3 inhib)
COCCn1c(=NC(=O)CSCC(=O)Nc2cc(C)on2)sc2cc(C(=O)OC)ccc21	ALR inh 92
COc1cc(NC(=O)CSCc2ccc(Cl)cc2Cl)c(C(=O)O)cc1OC	none
CN(C)c1ccc(N=Nc2ccc3ncccc3c2)cc1	none (no result: ALR inh, HDAC3 inhib)
O=c1oc(-c2ccccc2Br)nc2ccccc12	HDAC3 inhib 44.5
Cc1ccccc1-c1nc(CS(=O)(=O)CC(=O)NCCN2CCOCC2)c(C)o1	none
CCC1CCCCN1CCCNC(=O)CS(=O)Cc1nc(-c2ccc(OC)c(OC)c2)oc1C (stereo not given)	ALR inh 99.6
CCOC(=O)C1CCN(C(=O)CN(c2ccc(OC)cc2)S(=O)(=O)c2c(C)noc2C)CC1	ALR inh 89
CCOC(=O)Cc1nn[nH]n1	none
CC1Cc2nc(SCC(=O)N3CCN(c4ccccc4)CC3)n(C)c(=O)c2S1 (stereo not given)	ALR inh 98
Cn1nc(C(=O)Nc2ccccc2N2CCCC2)c2ccccc2c1=O	ALR inh 92
O=S1(=O)C=C(Sc2nnc(-c3ccccc3)o2)c2ccccc21	ALR inh 78 (no result: NPR2 activator, NPR1 activator)
Cn1c(CNc2ccc(Br)cc2)nc2ccccc21	ALR inh 96.4
O=C1NN(c2ccccc2)C(=O)/C1=C\c1ccc2c(c1)OCO2	none
COc1ccc(C(=O)c2[nH]c(N)c(C(=O)c3ccccc3)c2-c2ccc(OC)c(OC)c2)cc1	none (no result: ALR inh, HDAC3 inhib)
Cc1oc(-c2ccc(Cl)cc2)nc1CS(=O)CC(=O)NCCN1CCCC1 (stereo not given)	ALR inh 99.0
O=C(CC(=O)N/N=C/c1ccc(O)cc1)N/N=C/c1ccc(O)cc1	ALR inh 99
Cc1cccc(Oc2ccc(NC(=O)c3ccccc3C(=O)O)cc2)c1	ALR inh 98.1
O=C(c1csc2c1CCCC2)N1CCN(c2ncccn2)CC1	none
CN1OC[C@@H]2CN3C(=Nc4cc(C(F)(F)F)cc(C(F)(F)F)c4)Sc4ccccc4[C@@H]3C[C@@H]21	none (no result: ALR inh, HDAC3 inhib)
CCOC(=O)c1ccc2ncc(C(=O)OCC)c(Nc3ccc(N4CCOCC4)cc3)c2c1	none
COc1ccc(-c2n(Cc3ccccc3)c3ccccc3[n+]2Cc2ccccc2)cc1	none
CC(=O)Oc1oc(-c2ccccc2)nc1/C=N/c1ccccn1	HDAC3 inhib 84
C=CCn1c(-c2cc(-c3ccc(C)cc3)nc3ccccc23)n[nH]c1=S	ALR inh 94
Clc1ccc(N2CCN(c3ccnc(Cl)n3)CC2)cc1	none
COc1ccc(S(=O)(=O)CC(O)CN2CCCC2=O)cc1 (stereo not given)	none
